Source: PubChem BioAssay
An excerpt weighted towards active compounds, which were near 6.6% of everything screened.
FBA Mtb inh – Mtb FBA enzyme inhibitors, primary screen, biochemical, fluorescence, strain H37Rv; inhibition, % at 1 µM; Fructose-bisphosphate aldolase (Mycobacterium tuberculosis (strain ATCC 25618 / H37Rv)), …; actives 2.3% (n = 360,000); purified M. tuberculosis FBA, fluorescence read-out; in the data active = inhibition above about 27%;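 note: 0% = vehicle and 100% = reference inhibitor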
Target sequence (P9WQA3 whole entry, looked up): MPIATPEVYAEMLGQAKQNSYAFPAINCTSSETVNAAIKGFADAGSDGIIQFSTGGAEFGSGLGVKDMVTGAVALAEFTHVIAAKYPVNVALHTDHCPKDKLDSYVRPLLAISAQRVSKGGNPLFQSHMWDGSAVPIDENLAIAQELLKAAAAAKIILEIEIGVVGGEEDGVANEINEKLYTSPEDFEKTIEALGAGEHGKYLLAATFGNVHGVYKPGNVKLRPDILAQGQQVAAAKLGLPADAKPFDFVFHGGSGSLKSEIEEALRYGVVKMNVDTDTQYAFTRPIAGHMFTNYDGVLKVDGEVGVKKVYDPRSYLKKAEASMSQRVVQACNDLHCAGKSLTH
BoNT A protease – BoNT/A light chain protease inhibitors, primary screen, biochemical, flow cytometry, MLPCN library; inhibition, % at 10 µM; multiplex microsphere protease substrate cleavage; actives 0.17% (n = 360,000); Botulinum neurotoxin type A light chain protease (Clostridium botulinum A str. ATCC 3502); note: plate controls were buffer without enzyme for full effect and enzyme alone for no effect
GDH-TPI counter-1 – GDH-TPI coupling enzyme inhibitors, primary screen, artefact control for M. tuberculosis FBA inhibitor project, biochemical, absorbance, full deck | inhibition, % at 4.8 µM | actives 1.2% (n = 360,000) | AID 588335, 2011 | GDH-TPI coupled enzyme counterscreen, NADH absorbance; in the data active = inhibition above about 30%;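 note: 0% = DMSO wells and 100% = wells lacking the enzyme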
Autofluor counter – flagged as autofluorescent in microsphere protease counterscreen. actives 3.1% (n = 360,000). compound autofluorescence counterscreen, microsphere flow cytometry; active compounds read high. AID 624483. fluorescence intensity (no concentration beside the values); in the data active = fluorescence intensity above about 16000; inconclusive = no clear call, values can overlap the other calls
BoNT-F LC inh – BoNT/F light chain protease inhibitors, primary screen, biochemical, flow cytometry, MLPCN library; inhibition, % at 10 µM; Multiplex microsphere protease cleavage assay; actives 0.22% (n = 360,000); in the data active = inhibition above about 35%, passing the limit was not always enough; inconclusive = no clear call, values can overlap the other calls; note: plate controls were buffer without enzyme for full effect and enzyme alone for no effect
Anthrax LF inh2 – Bacillus anthracis LF protease inhibitors, primary screen, biochemical, multiplex microsphere, MLPCN library; Lethal factor (Bacillus anthracis), P15917; multiplex microsphere protease cleavage assay; inhibition, % at 10 µM; actives 0.12% (n = 360,000); note: plate controls were buffer without enzyme for full effect and enzyme alone for no effect
Mtb FBA inh conf – M. tuberculosis aldolase blockers, biochemical, fluorescence, strain H37Rv, confirmation; shares compounds with FBA Mtb inh; purified M. tuberculosis FBA, fluorescence read-out; inhibition, % at 1 µM; actives 78% (n = 5,600); AID 651616, 2012; in the data active = inhibition above about 27%;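 note: 0% = vehicle wells and 100% = reference inhibitor wells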
GDH-TPI counter-2 – GDH-TPI coupling enzyme inhibitors, artefact control for M. tuberculosis FBA inhibitor project, biochemical, fluorescence, high throughput; shares compounds with FBA Mtb inh; GDH-TPI coupled enzyme counterscreen; inhibition, % at 1 µM; actives 81% (n = 5,600); in the data active = inhibition above about 10%
GDH-TPI DR – GDH-TPI coupling enzyme inhibitors, dose response, artefact control for M. tuberculosis FBA inhibitor project, biochemical, fluorescence, IC50; shares compounds with FBA Mtb inh; GDH-TPI coupled enzyme assay, artifact counterscreen; IC50, µM; actives 79% (n = 170); call rule not given here
The depositor's hits bear a star; ? = inconclusive; . = not tested or not shown; + = active, no number. Cut-off read from the data, not from the text of the source, unless noted: active = inhibition above about 30%; inconclusive = no clear call, values can overlap the other calls; inactive = below that.

SMILES	FBA Mtb inh	BoNT A protease	GDH-TPI counter-1	Autofluor counter	BoNT-F LC inh	Anthrax LF inh2	Mtb FBA inh conf	GDH-TPI counter-2	others
CCC(=O)NCCNc1nc2cc(C)c(C)cc2cc1C#N	53*	2	4	3860	-5	-3	6	-2
COC(=O)C1=C(C)N(C)C(C)=C(C(=O)OC)C1c1ccsc1	0	-1	4	4588	2	2	.	.
O=C(CCN1C(=O)c2ccccc2C1=O)Nc1cccc(S(=O)(=O)N2CCCCC2)c1	0	1	2	?	0	-21	.	.
COc1cc(C#Cc2c(-c3ccccc3OC)oc3ccccc23)cc(OC)c1	34*	0	24	3006	-9	-2	0	2
CC12CCC(C(=O)N(NC(=O)c3ccccc3Cl)C1=O)C2(C)C (centres undefined)	0	1	1	2620	1	1	.	.
CCN1CCN(Cc2c(O)ccc3c(=O)c(-c4ccc(OC)c(OC)c4)c(C)oc23)CC1	41*	0	22	6631	4	2	62*	51*
Cc1c(Br)c(=O)oc2c(C)c(O)ccc12	41*	0	14	2547	-3	0	196*	169*
CCc1nnc(NS(=O)(=O)c2ccc(NC(=O)c3ccccc3)cc2)s1	8	1	-11	4172	-2	4	.	.
Cc1c(C)c2ccc(OC(C)C(=O)NCCN3CCOCC3)c(C)c2oc1=O (centres undefined)	47*	0	9	6532	-5	2	+	+
COc1ccccc1OCC(=O)Nc1ccc(S(=O)(=O)Nc2onc(C)c2C)cc1	4	2	-3	3723	-1	3	.	.
COc1ccccc1NC(=O)CSc1nnc(COc2ccc(Cl)cc2)o1	-1	-1	-1	5786	0	-1	.	.
COc1ccc(Cn2c(/C=C/c3ccccc3)nc3ccccc32)cc1	48*	-1	15	24328*	-4	2	169*	138*
COC(=O)COc1cc(C)cc2oc(=O)c(CC(=O)OC)c(C)c12	93*	0	9	3079	-2	2	84*	66*
Cc1cc(OCC(=O)NCc2ccncc2)c2c3c(c(=O)oc2c1)CCCC3	85*	6	4	5770	2	4	122*	94*
Cc1cc2cc(CCNC(=O)c3cccc([N+](=O)[O-])c3)c(=O)[nH]c2cc1C	-1	0	15	2727	-6	1	.	.
COc1cc2c(c3ccccc13)CCCC2=O	110*	1	11	4321	3	-2	116*	91*
O=c1oc2ccccc2cc1-c1ccccc1	31*	0	17	1971	1	0	11	2	GDH-TPI DR=5.2*
Cc1cc2c(SCc3ccccc3Cl)nc(N)nc2nc1C	86*	3	6	7702	11	2	19	1	GDH-TPI DR=1.3*
C[N+]1(CC(=O)OCCCc2ccccc2)CCCCC1	30*	-1	-3	4785	-14	-4	60*	42*
C/C(=N\Nc1ccccn1)c1ccc(C(C)C)cc1	3	-1	8	3362	-5	-4	.	.
Cc1c(C(=O)OCC(=O)NCCN2C(=O)CSC2=O)oc2c1ccc1ccccc12	63*	-1	12	2097	-5	-4	160*	134*
Cc1cccc(NC(=O)CSc2nc(=O)n(CCCN3CCOCC3)c3c2CCCC3)c1C	3	0	-11	3554	-2	-5	.	.
COc1ccc(C2C(C#N)=C(N)OC3=C2C(=O)CC(C)(C)C3)cc1Cn1nc(C)c([N+](=O)[O-])c1C (centres undefined)	39*	0	-4	2173	1	-1	54*	47*
CCOC(=O)c1cc(-c2ccc(C)cc2)nc2nc(SC)[nH]c(=O)c12	40*	0	30	2007	6	0	151*	159*
CC(=O)N1CCc2cc(S(=O)(=O)NCCC(=O)N3CCc4ccccc4C3)ccc21	-2	1	3	?	-2	3	.	.
SMILES	FBA Mtb inh	BoNT A protease	GDH-TPI counter-1	Autofluor counter	BoNT-F LC inh	Anthrax LF inh2	Mtb FBA inh conf	GDH-TPI counter-2	others
O=C(Nc1ncc2c(n1)-c1ccccc1CC2)c1ccccc1	0	1	2	9496	-2	1	.	.
Cc1ccc(-n2c(O)c(C=NCc3ccccn3)c3ccccc3c2=O)cc1	5	0	10	2678	-3	-2	.	.
COc1ccc(C(=O)NCc2ccc(Cl)c(Cl)c2)cc1OC	2	0	-6	2447	-7	-1	.	.
COc1ccc(OC)c(/C=N/NC(=O)CCc2c(C)n[nH]c2C)c1	78*	6	5	3807	40*	12	95*	89*
Cc1cc(OC(=O)N2CCOCC2)cc(C)c1Cl	-1	-1	-2	2857	-1	1	.	.
Cc1cc(=O)n2[nH]c(C(F)(F)F)c(-c3ccccc3)c2n1	64*	-1	1	3756	12	-9	165*	135*
Cc1cc(OCC(=O)Nc2ccc(CN3CCOCC3)cc2)c2c(C)cc(=O)oc2c1	77*	1	-2	5899	-3	-1	52*	33*
COc1ccc(-c2nc3ccc(N4CCCC4)cc3c(=O)[nH]2)cc1OC	27*	-1	24	3570	-35	-5	5	-7
COc1ccc(C=O)cc1OS(=O)(=O)c1ccc(NC(C)=O)cc1	-1	0	1	2671	0	-1	.	.
CCCC(=O)Nc1c2c(nn1-c1ccc(F)cc1)CS(=O)(=O)C2	2	-2	3	2958	-32	-8	.	.
NS(=O)(=O)c1cccc(NC(=O)CSc2nc3nc(-c4cccs4)cc(C(F)(F)F)c3c(=O)[nH]2)c1	33*	-1	22	4985	1	-5	173*	119*
O=C(COC(=O)c1ccccc1NCCO)NCC1CCCCC1	71*	3	7	8672	5	-7	100*	76*
O=C(NCc1ncc(C(F)(F)F)cc1Cl)Nc1ccccc1	2	-1	7	2955	25	2	.	.
COc1ccc(/C(O)=C2\C(=O)C(=O)N(CCN3CCOCC3)C2c2ccccc2OC)cc1 (centres undefined)	0	0	5	2432	0	1	.	.
CCCN1C(=O)c2ccccc2NC1c1ccc(C)cc1 (centres undefined)	78*	-2	3	3432	-7	2	5	-2
O=C(CN1CCOCC1)Nc1ccccc1Cl	1	-1	0	6200	1	5	.	.
Cc1ccc(/C=C/C(=O)OCC(=O)NC(C)C)o1	-2	0	16	3495	1	1	.	.
